The nature of this test: CCTE_Simmons_MITO_basal_resp_rate: CCTE's HepG2 Seahorse XF Respirometric Screening Assay at Basal Respiratory State, Simmons Lab (AID 2284001). The settings on record: actives raise or lower the signal. In a few lines: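 HepG2 respirometry; 7-pt titration 125 nM–100 uM final; kinetic OCR at 6 min intervals for 72 min; n=3 biological, technical singles; DMSO baseline, gain or loss fit; fenpyroximate (decrease) and 2,4-DNP (increase) controls.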

Calls of active or inactive are those of the source. Rule for the calls: active = hit-call score of the fitted dose curve at least 0.9, where 1 is the maximum; inactive = score below 0.9.

Take `Oc1c(Cl)cc(Cl)cc1Cl`: the half-maximal activity concentration (AC50) was 77 µM (active). With `O=C(O)C1(c2ccc3c(c2)OC[C@H](Cc2ccc(-c4ccccc4)cc2)[C@H]3O)CCCC1`, the AC50 was 5.21 µM (active).

For the origin of these results see PubChem BioAssay (EPA / NIEHS).
